Measured values: PubChem BioAssay (EPA / NIEHS)
Results filed as inconclusive are left out. Active and inactive are the calls of the source. How the source made its calls, unless noted: active means hit-call score of the fitted dose curve at least 0.9, where 1 is the maximum; inactive means score below 0.9.

What was measured:
[1] = ATG_CMV_CIS: Attagene CIS-FACTORIAL HepG2 Assay for human CMV (Internal Marker) (AID 2282928); details: HepG2 CMV promoter reporter, transcription factor profiling; actives raise or lower the signal;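 further: endpoint acts as a background internal control marker rather than a target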
Procedure, shortened: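 24 h chemical treatment, HepG2 with transient multi-reporter transfection; RNA → oligo(dT) RT → PCR → 6-FAM extension → HpaI digest → CE fluorescence. Bidirectional fit, DMSO negative control.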

[2] = ATG_DR4_LXR_CIS: Attagene CIS-FACTORIAL HepG2 Assay for human Liver X Receptor (LXR), DR4 submotif (AID 2282929); details: HepG2 Attagene DR4 cis-reporter, mRNA transcription; actives raise or lower the signal
Procedure, shortened: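 Measures endogenous transcription factor activity via a DR4-driven reporter transcript in human HepG2 cells. Compounds incubated 24 h; mRNA quantified by RT-PCR and capillary electrophoresis, analysed as gain or loss of signal versus DMSO.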

[3] = ATG_M_19_CIS: Attagene CIS-FACTORIAL HepG2 Assay for M19 Transcription Factor (Internal Marker) (AID 2282939); details: HepG2 Attagene CIS-FACTORIAL M19 internal marker reporter; actives raise or lower the signal
Procedure, shortened: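 Chemical-treated HepG2 (24 h) with MRTU constructs; reporter transcripts detected by fluorescent RT-PCR fragment analysis on capillary electrophoresis. Internal background marker, DMSO as baseline.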

[4] = target: Hepatocyte nuclear factor 3-beta (Homo sapiens) (UniProt Q9Y261); test: ATG_FoxA2_CIS: Attagene CIS-FACTORIAL HepG2 Assay for human Forkhead box A2 (FOXA2) (AID 2282942); details: HepG2 cis-reporter transcription factor activity, 24 h; actives raise or lower the signal
Chain of Hepatocyte nuclear factor 3-beta (Homo sapiens) (Q9Y261 whole entry, looked up): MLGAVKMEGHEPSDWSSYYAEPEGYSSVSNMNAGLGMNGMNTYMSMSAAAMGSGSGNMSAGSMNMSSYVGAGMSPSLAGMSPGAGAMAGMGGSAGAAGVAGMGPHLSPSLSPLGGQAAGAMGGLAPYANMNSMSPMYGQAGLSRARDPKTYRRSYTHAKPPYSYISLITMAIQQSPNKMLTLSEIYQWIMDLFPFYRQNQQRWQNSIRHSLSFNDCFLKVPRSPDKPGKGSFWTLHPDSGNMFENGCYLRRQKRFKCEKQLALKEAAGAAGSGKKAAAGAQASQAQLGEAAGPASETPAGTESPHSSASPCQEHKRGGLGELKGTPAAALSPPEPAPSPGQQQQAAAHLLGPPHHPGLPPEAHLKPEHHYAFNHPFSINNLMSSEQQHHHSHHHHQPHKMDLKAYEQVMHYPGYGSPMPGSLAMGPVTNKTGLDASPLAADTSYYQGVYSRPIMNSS
Procedure, shortened: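 In transiently transfected human HepG2 cells, promoter-driven reporter mRNA levels after 24 h chemical exposure are determined via RT-PCR with capillary electrophoresis. DMSO serves as baseline for bidirectional fitting.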

[5] = ATG_ISRE_CIS: Attagene CIS-FACTORIAL HepG2 Assay for human Interferon Regulatory Factor 1 (IRF1) binding to an Interferon-Stimulated Response Element (ISRE) (AID 2282948); details: HepG2 ISRE cis-reporter (Attagene), mRNA transcription readout; actives raise or lower the signal
Procedure, shortened: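 Multiplexed mRNA reporter readout in human liver HepG2 cells: cis-element-driven reporters transfected, compound added for 24 h, transcripts amplified, fluorescently labelled and sized by capillary electrophoresis; curve fitting bidirectional against DMSO.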

[6] = target: Hypoxia-inducible factor 1-alpha (Homo sapiens) (UniProt Q16665); test: ATG_HIF1a_CIS: Attagene CIS-FACTORIAL HepG2 Assay for human Hypoxia Inducible Factor 1 (HIF1A) (AID 2282951); details: HepG2 Attagene cis-factorial HIF1a reporter transcription; actives raise or lower the signal
Chain of Hypoxia-inducible factor 1-alpha (Homo sapiens) (Q16665 whole entry, looked up): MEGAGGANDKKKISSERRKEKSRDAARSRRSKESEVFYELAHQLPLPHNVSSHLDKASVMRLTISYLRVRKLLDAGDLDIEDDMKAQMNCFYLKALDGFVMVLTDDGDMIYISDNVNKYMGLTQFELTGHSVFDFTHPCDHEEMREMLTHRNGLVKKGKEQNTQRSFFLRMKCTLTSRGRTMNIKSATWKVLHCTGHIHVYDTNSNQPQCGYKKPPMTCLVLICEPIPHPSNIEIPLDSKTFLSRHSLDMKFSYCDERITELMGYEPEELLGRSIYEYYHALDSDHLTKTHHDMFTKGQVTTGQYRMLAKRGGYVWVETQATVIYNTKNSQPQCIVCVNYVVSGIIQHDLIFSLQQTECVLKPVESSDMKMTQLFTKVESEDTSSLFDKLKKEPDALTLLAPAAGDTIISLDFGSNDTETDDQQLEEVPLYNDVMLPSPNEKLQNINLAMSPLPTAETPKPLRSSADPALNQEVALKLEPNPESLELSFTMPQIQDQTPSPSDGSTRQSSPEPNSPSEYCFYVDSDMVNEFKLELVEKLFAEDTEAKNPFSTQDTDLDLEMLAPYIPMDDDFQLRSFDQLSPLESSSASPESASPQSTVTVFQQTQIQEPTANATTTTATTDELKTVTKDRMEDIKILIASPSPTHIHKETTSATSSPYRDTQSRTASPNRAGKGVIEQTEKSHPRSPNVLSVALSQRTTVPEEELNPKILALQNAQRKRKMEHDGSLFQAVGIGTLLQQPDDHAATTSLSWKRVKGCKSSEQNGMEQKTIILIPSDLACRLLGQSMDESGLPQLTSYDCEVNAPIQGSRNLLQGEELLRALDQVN
Procedure, shortened: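 In this multiplexed cell assay, HepG2 cells bearing transfected cis reporters are dosed for 24 h and reporter mRNA is read by RT-PCR plus capillary electrophoresis; signal increases and decreases are both scored against DMSO.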

[7] = target: Hepatocyte nuclear factor 6 (Homo sapiens) (UniProt Q9UBC0); test: ATG_HNF6_CIS: Attagene CIS-FACTORIAL HepG2 Assay for human Hepatocyte Nuclear Factor 6 (HNF6) (AID 2282952); details: HepG2 Attagene cis-factorial HNF6 reporter transcription; actives raise or lower the signal
Chain of Hepatocyte nuclear factor 6 (Homo sapiens) (Q9UBC0 whole entry, looked up): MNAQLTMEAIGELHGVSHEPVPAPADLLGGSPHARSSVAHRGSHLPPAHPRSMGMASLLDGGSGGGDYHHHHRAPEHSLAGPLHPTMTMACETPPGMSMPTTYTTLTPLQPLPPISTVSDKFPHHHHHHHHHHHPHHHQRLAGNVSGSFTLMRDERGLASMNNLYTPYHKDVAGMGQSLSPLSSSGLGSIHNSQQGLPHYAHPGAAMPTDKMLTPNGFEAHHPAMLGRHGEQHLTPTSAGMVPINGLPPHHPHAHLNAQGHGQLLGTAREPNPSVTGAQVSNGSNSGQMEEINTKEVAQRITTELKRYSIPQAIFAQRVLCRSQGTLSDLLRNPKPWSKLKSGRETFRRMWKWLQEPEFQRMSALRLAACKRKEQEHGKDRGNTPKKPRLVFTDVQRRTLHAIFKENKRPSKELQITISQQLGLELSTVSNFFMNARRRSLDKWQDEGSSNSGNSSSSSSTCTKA
Procedure, shortened: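 Endogenous transcription factor activity in human HepG2 liver cells was captured through cis-regulated reporter constructs. After 24 h treatment, reporter mRNA was measured by RT-PCR with capillary electrophoresis, and activity was fitted in both directions relative to DMSO.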

[8] = target: Heat shock factor protein 1 (Homo sapiens) (UniProt Q00613); test: ATG_HSE_CIS: Attagene CIS-FACTORIAL HepG2 Assay for human Heat Shock Transcription Factor 1 (HSE) (AID 2282953); details: HepG2 HSE cis-reporter, Attagene RNA transcription; actives raise or lower the signal
Chain of Heat shock factor protein 1 (Homo sapiens) (Q00613 whole entry, looked up): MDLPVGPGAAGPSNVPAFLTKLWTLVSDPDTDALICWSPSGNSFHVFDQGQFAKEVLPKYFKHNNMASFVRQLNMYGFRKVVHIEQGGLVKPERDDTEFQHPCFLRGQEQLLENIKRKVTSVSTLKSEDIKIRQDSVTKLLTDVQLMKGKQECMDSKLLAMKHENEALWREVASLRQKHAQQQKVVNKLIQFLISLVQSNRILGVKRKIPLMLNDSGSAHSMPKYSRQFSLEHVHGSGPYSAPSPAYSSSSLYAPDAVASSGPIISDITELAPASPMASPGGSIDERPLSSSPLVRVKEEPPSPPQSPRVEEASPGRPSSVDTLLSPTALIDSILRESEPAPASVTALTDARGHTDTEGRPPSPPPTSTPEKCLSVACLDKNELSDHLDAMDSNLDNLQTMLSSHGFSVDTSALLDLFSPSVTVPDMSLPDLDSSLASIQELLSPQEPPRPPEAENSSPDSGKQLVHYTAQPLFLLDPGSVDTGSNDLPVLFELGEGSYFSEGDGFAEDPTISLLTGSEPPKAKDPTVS
Procedure, shortened: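 Liver-derived HepG2 cells carry transiently introduced multiple reporter units governed by cis promoters. Reporter RNA measured 24 h post-dose through reverse transcription, PCR amplification, fluorescent labelling and capillary electrophoresis, normalised to DMSO.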

[9] = ATG_RORE_CIS: Attagene CIS-FACTORIAL HepG2 Assay for human RAR-related Orphan Receptor Element (RORE) (AID 2282959); details: HepG2 Attagene cis-factorial RORE reporter, mRNA; actives raise or lower the signal
Procedure, shortened: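 Fluorescence intensity of reporter-specific cDNA fragments, separated by capillary electrophoresis, gives the signal. Source: HepG2 liver cells transiently transfected with cis-element reporters and exposed 24 h; DMSO-normalized bidirectional fit.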

[10] = ATG_Sox_CIS: Attagene CIS-FACTORIAL HepG2 Assay for human SRY-box transcription factor (SOX) (AID 2282960); details: HepG2 Attagene cis-factorial SOX reporter, mRNA; actives raise or lower the signal
Procedure, shortened: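 After 24 h of chemical treatment, transfected HepG2 reporter cells are lysed for total RNA. Transcript levels come from RT-PCR with labelled primer extension and capillary electrophoresis, analysed bidirectionally versus DMSO.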

[11] = ATG_TA_CIS: Attagene CIS-FACTORIAL HepG2 Assay for human TA Basal Promoter (AID 2282964); details: HepG2 Attagene CIS-factorial TA basal promoter reporter; actives raise or lower the signal
Procedure, shortened: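 Background internal-marker endpoint from a 52-component HepG2 cis-reporter panel. Cells treated 24 h; reporter transcripts quantified via RT-PCR and CE fluorescence against DMSO baseline.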

[12] = ATG_TGFb_CIS: Attagene CIS-FACTORIAL HepG2 Assay for human Transforming Growth Factor (TGF) (AID 2282967); details: HepG2 Attagene CIS TGFb reporter, mRNA transcription; actives raise or lower the signal
Procedure, shortened: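 Liver HepG2 line, cis-factorial reporter panel, 24 h dosing. Quantitation: RT-PCR products labeled with 6-FAM, cut with HpaI, resolved by capillary electrophoresis; DMSO-referenced bidirectional analysis.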

[13] = ATG_NFI_CIS: Attagene CIS-FACTORIAL HepG2 Assay for human Nuclear Factor I (NFI) (AID 2282989); details: HepG2 cis-regulatory reporter, NFI response element transcription; actives raise or lower the signal
Procedure, shortened: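 Transfected HepG2 liver cells, exposed 24 h, supplied total RNA for oligo(dT) reverse transcription and reporter-specific PCR. Labelled, HpaI-cut fragments were sized by capillary electrophoresis; DMSO set the baseline for bidirectional fitting.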

[14] = target: Myc proto-oncogene protein (Homo sapiens) (UniProt P01106); test: ATG_Myc_CIS: Attagene CIS-FACTORIAL HepG2 Assay for human Myelocytomatosis (Myc) Proto-Oncogene Transcription Factor (AID 2282990); details: HepG2, Attagene cis-reporter transcription factor activity; actives raise or lower the signal
Chain of Myc proto-oncogene protein (Homo sapiens) (P01106 whole entry, looked up): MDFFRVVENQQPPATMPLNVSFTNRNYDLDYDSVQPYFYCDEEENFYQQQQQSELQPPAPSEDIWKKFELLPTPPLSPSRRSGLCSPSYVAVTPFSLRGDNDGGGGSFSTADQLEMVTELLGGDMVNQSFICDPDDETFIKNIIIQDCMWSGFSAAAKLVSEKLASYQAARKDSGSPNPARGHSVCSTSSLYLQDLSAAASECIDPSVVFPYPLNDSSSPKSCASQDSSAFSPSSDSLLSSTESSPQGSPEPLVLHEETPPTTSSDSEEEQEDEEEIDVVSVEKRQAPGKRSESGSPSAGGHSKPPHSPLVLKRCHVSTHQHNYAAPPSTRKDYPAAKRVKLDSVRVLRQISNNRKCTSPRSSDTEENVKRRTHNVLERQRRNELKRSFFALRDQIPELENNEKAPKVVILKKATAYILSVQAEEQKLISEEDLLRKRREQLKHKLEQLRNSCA
Procedure, shortened: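 DMSO-normalised, bidirectionally fitted reporter mRNA signal. HepG2 cells transfected with cis reporter constructs, treated 24 h; transcripts detected by RT-PCR, 6-FAM primer extension and CE.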

[15] = ATG_NRF2_ARE_CIS: Attagene CIS-FACTORIAL HepG2 Assay for human Nuclear Factor Erythroid 2 Related Factor 2 (NFR2) response to Antioxidant Response Elements (ARE) (AID 2282992); details: HepG2 Attagene ARE/NRF2 reporter, transcription factor activity; actives raise or lower the signal;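 on AC50: reporter mRNA level measured by RT-PCR and capillary electrophoresis fluorescence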
Procedure, shortened: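 Endogenous transcription factor activity in human liver HepG2 cells is tracked via a cis-element-driven reporter within a multiplexed set. mRNA induction is read by RT-PCR and capillary electrophoresis after 24 h, with DMSO as baseline.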

[16] = target: Cellular tumor antigen p53 (Homo sapiens) (UniProt P04637); test: ATG_p53_CIS: Attagene CIS-FACTORIAL HepG2 Assay for human p53 Transcription Factor (AID 2282994); details: HepG2 p53 cis-element reporter, Attagene mRNA; actives raise or lower the signal
Chain of Cellular tumor antigen p53 (Homo sapiens) (P04637 whole entry, looked up, the tested form may be a part): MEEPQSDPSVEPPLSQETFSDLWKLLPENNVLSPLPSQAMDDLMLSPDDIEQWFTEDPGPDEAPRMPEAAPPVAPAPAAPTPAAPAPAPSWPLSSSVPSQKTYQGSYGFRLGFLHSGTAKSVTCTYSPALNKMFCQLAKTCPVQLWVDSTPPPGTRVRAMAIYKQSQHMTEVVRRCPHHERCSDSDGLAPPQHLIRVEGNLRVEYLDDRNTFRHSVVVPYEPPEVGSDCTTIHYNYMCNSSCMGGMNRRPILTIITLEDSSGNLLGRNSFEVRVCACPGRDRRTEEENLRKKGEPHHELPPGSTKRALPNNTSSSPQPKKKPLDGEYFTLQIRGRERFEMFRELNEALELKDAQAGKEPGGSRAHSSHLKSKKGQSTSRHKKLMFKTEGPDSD
Procedure, shortened: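 Steps: transfect HepG2 with multiplexed cis reporter constructs; dose chemicals 24 h; extract RNA, reverse-transcribe, PCR-amplify reporter sequences; FAM-label, HpaI-digest, resolve fragments by CE. Activity fitted both directions relative to DMSO.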

[17] = target: Nuclear receptor subfamily 1 group I member 2 (Homo sapiens) (UniProt O75469); test: ATG_PXR_TRANS: Attagene TRANS-FACTORIAL HepG2 Assay for human Pregnane X Receptor (PXR) (AID 2283008; active means hit-call score of the fitted dose curve at least 0.9, where 1 is the maximum)
Chain of Nuclear receptor subfamily 1 group I member 2 (Homo sapiens) (O75469 whole entry, looked up, the tested form may be a part): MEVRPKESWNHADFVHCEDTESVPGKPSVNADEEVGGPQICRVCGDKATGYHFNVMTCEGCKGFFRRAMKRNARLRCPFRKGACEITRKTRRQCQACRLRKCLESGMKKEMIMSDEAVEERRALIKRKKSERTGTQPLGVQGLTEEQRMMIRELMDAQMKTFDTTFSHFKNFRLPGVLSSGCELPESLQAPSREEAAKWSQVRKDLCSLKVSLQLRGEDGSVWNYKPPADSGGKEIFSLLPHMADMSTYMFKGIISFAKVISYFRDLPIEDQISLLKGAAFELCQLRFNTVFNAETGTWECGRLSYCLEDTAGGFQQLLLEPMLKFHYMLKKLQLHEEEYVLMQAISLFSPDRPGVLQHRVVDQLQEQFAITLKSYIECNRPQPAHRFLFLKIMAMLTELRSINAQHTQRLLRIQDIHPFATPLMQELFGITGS
Procedure, shortened: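 HepG2 transfected (FuGene 6) with GAL4-UAS reporter units + PXR-Gal4 chimera; dosed 24 h. Total RNA → oligo(dT) RT → PCR → 6-FAM primer extension → HpaI cut → CE. Gain-of-signal vs DMSO.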

[18] = target: Transcription factor E2F1 (Homo sapiens) (UniProt Q01094); test: ATG_E2F_CIS: Attagene CIS-FACTORIAL HepG2 Assay for human E2F Transcription Factor 1 (AID 2282935); details: HepG2 Attagene cis-reporter, E2F reporter RNA transcripts; actives raise or lower the signal
Chain of Transcription factor E2F1 (Homo sapiens) (Q01094 whole entry, looked up): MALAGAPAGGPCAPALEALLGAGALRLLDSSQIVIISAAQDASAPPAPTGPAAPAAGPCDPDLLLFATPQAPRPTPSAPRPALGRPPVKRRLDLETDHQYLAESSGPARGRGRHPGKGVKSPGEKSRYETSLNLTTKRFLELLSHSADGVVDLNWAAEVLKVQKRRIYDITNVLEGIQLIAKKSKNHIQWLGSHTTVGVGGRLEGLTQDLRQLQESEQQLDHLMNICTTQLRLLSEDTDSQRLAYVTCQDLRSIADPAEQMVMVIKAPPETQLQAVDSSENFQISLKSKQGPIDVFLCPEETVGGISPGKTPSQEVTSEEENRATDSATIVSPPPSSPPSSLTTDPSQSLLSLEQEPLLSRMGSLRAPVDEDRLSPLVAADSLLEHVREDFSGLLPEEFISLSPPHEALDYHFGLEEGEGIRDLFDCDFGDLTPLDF
Procedure, shortened: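 In this cis-factorial format, endogenous factor activity drives transfected reporters in HepG2; transcripts collected at 24 h are quantified by fluorescence after RT-PCR and capillary separation.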

[19] = ATG_VDRE_CIS: Attagene CIS-FACTORIAL HepG2 Assay for human Vitamin D Receptor Element (VDRE) (AID 2282968); details: HepG2 VDRE cis-reporter transcription, actives raise or lower the signal
Procedure, shortened: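 Transfected HepG2 reporter cells, chemical treatment 24 h. RNA isolated, cDNA amplified with reporter-specific primers, products analysed by capillary electrophoresis. Endpoint fitted in both directions versus DMSO.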

[20] = ATG_M_06_TRANS: Attagene TRANS-FACTORIAL HepG2 Assay for M06 Transcription Factor (Internal Marker) (AID 2282983; active means hit-call score of the fitted dose curve at least 0.9, where 1 is the maximum); details: HepG2 Attagene TRANS M06 internal marker reporter
Procedure, shortened: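 Human liver HepG2 cells bearing transiently transfected chimeric NR-GAL4 reporter units were treated with chemicals for 24 h. Total RNA was reverse-transcribed, reporter sequences amplified and labelled, then quantified by capillary electrophoresis. Activity was fitted upward relative to DMSO.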

SMILES: CC(C)CC(=O)CC(C)CC(C)C (stereo not given)
- outcome [1]: inactive
- outcome [2]: inactive
- outcome [3]: inactive
- outcome [4]: inactive
- outcome [5]: inactive
- outcome [6]: inactive
- outcome [7]: inactive
- outcome [8]: inactive
- outcome [9]: inactive
- outcome [10]: inactive
- outcome [11]: inactive
- outcome [12]: inactive
- outcome [13]: inactive
- outcome [14]: inactive
- AC50 [15]: 116 µM (active)
- outcome [16]: inactive
- outcome [17]: inactive

SMILES: COC(=O)[C@]1(C)CCC[C@@]2(C)[C@H]1CC=C1C=C(C(C)C)CC[C@@H]12
- AC50 [1]: 100 µM (active)
- outcome [2]: inactive
- outcome [18]: inactive
- outcome [3]: inactive
- outcome [4]: inactive
- outcome [6]: inactive
- outcome [7]: inactive
- AC50 [8]: 26.4 µM (active)
- outcome [9]: inactive
- outcome [11]: inactive
- outcome [12]: inactive
- AC50 [19]: 26.4 µM (active)
- outcome [20]: inactive
- outcome [13]: inactive
- outcome [14]: inactive
- AC50 [15]: 32.2 µM (active)
- outcome [16]: inactive
- AC50 [17]: 25.1 µM (active)

SMILES: COC(=O)/C=C\C(=O)OC
- outcome [1]: inactive
- outcome [2]: inactive
- outcome [18]: inactive
- outcome [3]: inactive
- outcome [4]: inactive
- AC50 [5]: 45.8 µM (active)
- outcome [6]: inactive
- AC50 [7]: 128 µM (active)
- outcome [8]: inactive
- outcome [9]: inactive
- AC50 [10]: 100 µM (active)
- outcome [11]: inactive
- outcome [12]: inactive
- AC50 [19]: 49.6 µM (active)
- outcome [20]: inactive
- outcome [13]: inactive
- outcome [14]: inactive
- AC50 [15]: 10.5 µM (active)
- outcome [16]: inactive
- outcome [17]: inactive

SMILES: O=C(Oc1ccccc1)c1ccccc1
- outcome [1]: inactive
- outcome [2]: inactive
- outcome [18]: inactive
- outcome [4]: inactive
- outcome [5]: inactive
- outcome [6]: inactive
- outcome [7]: inactive
- outcome [8]: inactive
- outcome [9]: inactive
- outcome [10]: inactive
- outcome [11]: inactive
- outcome [12]: inactive
- outcome [20]: inactive
- outcome [13]: inactive
- outcome [14]: inactive
- outcome [15]: inactive
- outcome [17]: inactive

SMILES: Cc1ccnc(N)c1
- outcome [1]: inactive
- outcome [2]: inactive
- outcome [3]: inactive
- outcome [4]: inactive
- outcome [5]: inactive
- AC50 [6]: 76.7 µM (active)
- outcome [7]: inactive
- outcome [8]: inactive
- outcome [9]: inactive
- outcome [11]: inactive
- outcome [12]: inactive
- outcome [13]: inactive
- outcome [14]: inactive
- AC50 [15]: 66.8 µM (active)
- outcome [16]: inactive
- outcome [17]: inactive

SMILES: CC(=O)CCc1ccccc1
- outcome [1]: inactive
- outcome [2]: inactive
- outcome [18]: inactive
- outcome [3]: inactive
- outcome [4]: inactive
- outcome [5]: inactive
- outcome [6]: inactive
- outcome [7]: inactive
- outcome [8]: inactive
- outcome [9]: inactive
- outcome [10]: inactive
- outcome [12]: inactive
- outcome [19]: inactive
- outcome [13]: inactive
- outcome [14]: inactive
- outcome [15]: inactive
- outcome [16]: inactive
- outcome [17]: inactive

SMILES: CCCOCCC
- outcome [1]: inactive
- outcome [2]: inactive
- outcome [18]: inactive
- outcome [3]: inactive
- outcome [4]: inactive
- outcome [6]: inactive
- outcome [7]: inactive
- outcome [8]: inactive
- outcome [10]: inactive
- outcome [11]: inactive
- outcome [12]: inactive
- outcome [19]: inactive
- outcome [20]: inactive
- outcome [13]: inactive
- outcome [14]: inactive
- outcome [15]: inactive
- outcome [16]: inactive
- outcome [17]: inactive

SMILES: CCc1cc(C(N)=S)ccn1
- outcome [1]: inactive
- outcome [2]: inactive
- outcome [4]: inactive
- outcome [5]: inactive
- outcome [7]: inactive
- outcome [8]: inactive
- outcome [9]: inactive
- outcome [10]: inactive
- outcome [11]: inactive
- outcome [12]: inactive
- outcome [19]: inactive
- outcome [20]: inactive
- outcome [13]: inactive
- outcome [14]: inactive
- outcome [15]: inactive
- outcome [16]: inactive
